PubChem BioAssay (NCATS)
Records with an inconclusive call do not appear. Where a call stands in place of a potency, no number is given. Unmarked numbers belong to inactive results. The source made the active and inactive calls. The call rests on the fitted dose curve; in most records, active means well fitted curve in the direction sought with a large enough effect; inconclusive means small, poorly fitted or top-dose-only effect, or another doubt; inactive means no such curve, though single readings can be large; an effect the other way counts as inactive or inconclusive. Where a SMILES comes first, the peptide text is derived from it. The star is where a group is joined. Cbz = O=C(OCc1ccccc1)*; CH2F = FC*

Experiments:
[1] = target: Calcium and integrin-binding protein 1 (Homo sapiens) (UniProt Q99828); assay: Primary qHTS for Identification of Calcium Integrin Binding Protein 1 (CIB1) Competitor (AID 1508620);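 further: GST tagged CIB1 binding a fluorescein labelled alphaIIb integrin peptide tracer; top concentration of the series differs between compounds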
Calcium and integrin-binding protein 1 (Homo sapiens), sequence (Q99828 whole entry, looked up): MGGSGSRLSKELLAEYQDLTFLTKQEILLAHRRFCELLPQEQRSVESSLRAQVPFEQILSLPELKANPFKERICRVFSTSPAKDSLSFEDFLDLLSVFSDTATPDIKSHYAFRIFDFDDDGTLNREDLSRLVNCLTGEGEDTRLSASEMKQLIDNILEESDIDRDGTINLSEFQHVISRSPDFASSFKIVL
In short: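 Fluorescence polarization competition: GST-tagged CIB1 (1 uM final) preincubated with compound 15 min at room temperature, then FITC-labelled alphaIIb peptide (100 nM final) added. After 15 min at room temperature, polarization read at Ex 480/Em 540.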

[2] = Primary qHTS for inhibitors of nuclear receptor binding SET domain protein 2 (NSD2) in an isogenic RCH-ACV NSD2 p.E1099K mutant (9B) (AID 1645876); further: nearly all actives have a fitted effect of over 70% in size; further: potency means the concentration at half of the fitted maximal effect
[3] = Primary qHTS for inhibitors of nuclear receptor binding SET domain protein 2 (NSD2) in an RCH-ACV wild type WT cells (2C) (AID 1645877); further: nearly all actives have a fitted effect of over 70% in size; further: potency means the concentration at half of the fitted maximal effect

Row | SMILES | Potency [1] | Potency [2] | Potency [3] | activity change, negative = viability loss [2] | activity change, negative = cell killing [3]
1 | C/C=C/C=C/C(O)=C1/C(=O)[C@]2(C)C3/C(=C(O)/C=C/C=C/C)C(=O)C4(C)C1[C@]1(C)O[C@@]4(O)[C@@]3(C)O[C@@]12O | inactive | inactive | – | – | –
2 | Cc1occc(=O)c1O[C@@H]1O[C@H](CO[C@@H]2OC[C@](O)(CO)[C@H]2O)[C@@H](O)[C@H](O)[C@H]1O | inactive | inactive | inactive | – | –
3 | CC1(C)OC(=O)CC(O)C2(C)C1CC(=O)C1(C)C2C(O)CC2(C)C(c3ccoc3)OC(=O)C3OC321 (stereo not drawn) | inactive | inactive | inactive | – | –
4 | CC[C@@H]1[C@H]2CCCCN3C(=O)C[C@H]([C@@H]4[C@H]1OC(=O)[C@H]4C)[C@@H]23 | inactive | inactive | – | – | –
5 | CC1(C)C[C@H]2C=C(C=O)[C@]3(C(=O)O)C[C@]3(C)[C@H]2C1 | inactive | inactive | – | – | –
6 | C/C=C1\[C@H](O[C@@H]2O[C@H](CO)[C@@H](O)[C@H](O)[C@H]2O)OC=C(C(=O)OCCc2ccc(O)cc2)[C@H]1CC(=O)OCCc1ccc(O)cc1 | inactive | inactive | – | – | –
7 | CC(C)c1ccc2c(c1)C(O)CC1C(C)(CO)CCCC21C (stereo not drawn) | inactive | inactive | inactive | – | –
8 | CC1=CC(=O)CC(C)(C)C1/C=C/C(C)OC1OC(COC2OCC(O)C(O)C2O)C(O)C(O)C1O (stereo not drawn) | inactive | inactive | inactive | – | –
9 | C=C1CCC2[C@](C)(CCC[C@]2(C)C(=O)O)[C@H]1CC/C(C)=C/C(=O)OC (stereo partly drawn) | inactive | inactive | inactive | – | –
10 | O=C(O)CC/C=C\C[C@H]1CO[C@@H](c2ccccc2Cl)O[C@H]1c1ccccc1O | inactive | inactive | inactive | – | –
11 | C=C1C(O)CC2C(C(=O)O)=COC(OC3OC(CO)C(O)C(O)C3OC(=O)/C=C\c3ccc(O)cc3)C12 (stereo not drawn) | inactive | inactive | inactive | – | –
12 | C=C1C(O)C(O)C2(CC3C(C)=CCC4C(C)(C(=O)O)CCCC34C)OC2C1O (stereo not drawn) | inactive | inactive | inactive | – | –
13 | COC(=O)CC[C@H](NC(=O)[C@H](CC(C)C)NC(=O)OCc1ccccc1)C(=O)N[C@@H](Cc1cnc[nH]1)C(=O)N[C@@H](CC(=O)OC)C(=O)CF (Cbz-LE(OMe)HD(OMe)-CH2F) | inactive | – | – | -7.97% [at 9.23 µM] | -7.81% [at 9.23 µM]
14 | CCCC1=CC2=C(CO1)C(=O)C(C)(O)C(OC(=O)c1c(C)cc(OC)cc1O)C2 (stereo not drawn) | inactive | inactive | – | – | –
15 | C=C(CCO)C(=O)OCC1OCC(OC(=O)C(=C)CCO[C@@H]2O[C@H](CO)[C@@H](O)[C@H](O)[C@H]2O)C(O)C1O (stereo partly drawn) | inactive | inactive | inactive | – | –
16 | C=C1CC[C@H]2[C@@](C)(CCC(OC3OC(CO)C(O)C(O)C3O)[C@@]2(C)CO)C1C(=O)CC1=CCOC1=O (stereo partly drawn) | inactive | inactive | inactive | – | –
17 | Cc1occc(=O)c1O[C@@H]1O[C@H](COC(=O)CC(C)(O)CC(=O)O)[C@@H](O)[C@H](O)[C@H]1O (stereo partly drawn) | inactive | inactive | inactive | – | –
18 | Cc1cc(CO)c(O)c(C(=O)CC2CC(=O)NC(=O)C2)c1 | inactive | inactive | inactive | – | –
19 | CC1=CC(=O)C2C(C)(C)CCC[C@]2(C)[C@H]1CC[C@H](C)CC(=O)O (stereo partly drawn) | inactive | inactive | inactive | – | –
20 | Cc1ccc(C)c(S(=O)(=O)n2cnc3ccccc32)c1 | inactive | inactive | inactive | – | –
21 | CC1(C)C=Cc2c(ccc3c2[N+]([O-])=C2C3(O)CC34NC(=O)C5(CCCN5C3=O)CC4C2(C)C)O1 (stereo not drawn) | inactive | inactive | inactive | – | –
22 | O=C(O)Cc1cn([C@@H]2OC[C@@H](O[C@@H]3O[C@H](CO)[C@@H](O)[C@H](O)[C@H]3O)[C@H](O)[C@H]2O[C@@H]2O[C@H](CO)[C@@H](O)[C@H](O)[C@H]2O)c2ccccc12 | inactive | inactive | inactive | – | –
23 | Cc1ccccc1N1CCN(S(=O)(=O)C[C@]23CC[C@H](C[C@@H]2NC(=O)[C@@H](N)CCS(C)(=O)=O)C3(C)C)CC1 | inactive | inactive | – | – | –
24 | C=C1CC2C(C)(CCC(=O)O)C(C(C)(C)O)CCC2(C)C2(C(=O)OC)C(=O)C(C)(O)C(=O)C12C (stereo not drawn) | inactive | inactive | inactive | – | –
25 | CC1CC(=O)C2C(O)(C1)CC(O)C13OC1c1c(O)cccc1C(=O)C23O (stereo not drawn) | inactive | inactive | – | – | –
26 | C/C=C(\C)C(=O)OC[C@H]1O[C@@H](O[C@H]2[C@@H](O[C@H]3O[C@H](COC(=O)/C(C)=C/C)[C@@H](O)[C@H](O)[C@H]3O[C@@H]3O[C@H](COC(=O)/C(C)=C/C)[C@@H](O)[C@H](OC(=O)/C(C)=C/C)[C@H]3O)O[C@H](COC(=O)/C(C)=C/C)[C@@H](O)[C@@H]2O)[C@H](O)[C@@H](O)[C@@H]1O | inactive | – | – | -1.81% [at 9.23 µM] | -6.87% [at 9.23 µM]

Row | SMILES | Potency [1] | Potency [2] | Potency [3] | activity change, negative = viability loss [2] | activity change, negative = cell killing [3]
27 | CC1CC2OCC3(O)CCC(O)C(C14CC(c1ccoc1)OC4=O)C23CO (stereo not drawn) | inactive | inactive | inactive | – | –
28 | C[C@H]1[C@@H](O)[C@H](O)C2[C@]3(C)C([C@@H](O)[C@H]4OC(=O)[C@@H]1[C@@]24C)[C@](C)(O)C=C[C@H]3O[C@@H]1O[C@H](CO)[C@@H](O)[C@H](O)[C@H]1O (stereo partly drawn) | inactive | inactive | inactive | – | –
29 | C=C1CCC2[C@@](C)(C(=O)O)CCC[C@@]2(C)[C@@H]1CCc1ccoc1 (stereo partly drawn) | inactive | inactive | – | – | –
30 | CC(=O)O[C@H]1[C@H](OC(=O)C(C)C)[C@]2(C)OC3(CC[C@]2(C)[C@H]2CCC[C@]4(CO4)[C@]12C)COC(=O)C3 (stereo partly drawn) | inactive | inactive | inactive | – | –
31 | COc1c2c(c(C)c3c1C(=O)OC3)OC1(C)CC(O)C34OC(OC)(CCC3(C)C1C2)OC4(C)CO (stereo not drawn) | inactive | inactive | inactive | – | –
32 | C=C1CC[C@@H]2[C@](C)(CO)[C@H](O[C@@H]3O[C@H](CO)[C@@H](O)[C@H](O)[C@H]3O)CC[C@@]2(C)[C@@H]1C/C=C1/C(=O)OC[C@H]1O | inactive | inactive | inactive | – | –
33 | C/C=C(/C)C(=O)O[C@@H]1C[C@@H](OC(=O)/C(C)=C\C)[C@@]2(C)C3C(=O)C=C(C)C2C3C1(C)C | inactive | inactive | inactive | – | –
34 | CC(C)c1ccc2c(c1)C(O)CC1C(C)(C(=O)O)CCCC21C (stereo not drawn) | inactive | inactive | inactive | – | –
35 | CC1(C)CC[C@]2(C(=O)OC3OC(CO)C(O)C(O)C3O)CC[C@]3(C)C(=CCC4[C@@]5(C)C[C@@H](O)[C@H](OC6OC(C(=O)O)C(O)C(O)C6O)C(C)(C)C5CC[C@]43C)[C@@H]2C1 (stereo partly drawn) | inactive | – | – | -7.32% [at 9.23 µM] | -10.4% [at 9.23 µM]
36 | CC(C)=CCc1cc(O[C@@H]2O[C@H](CO[C@@H]3OC[C@](O)(CO)[C@H]3O)[C@@H](O)[C@H](O)[C@H]2O)ccc1O | inactive | inactive | inactive | – | –
37 | COC(=O)C1=CO[C@@H](O[C@@H]2O[C@H](CO)[C@@H](O)[C@H](O)[C@H]2O)[C@H]2[C@@H]1[C@H](O)C[C@]2(C)O | inactive | inactive | inactive | – | –
38 | C=CC(C)(O)C1CC2C3(C)CCCC(C)(C)C3C(O)C(O)C2(C)O1 (stereo not drawn) | inactive | inactive | inactive | – | –
39 | CC(C)(O)C1CCC2(C)CCCC(C)(O)C2C1 (stereo not drawn) | inactive | inactive | inactive | – | –
40 | CC(=O)O[C@@H](C[C@@H]1C=C(C)C(=O)O1)[C@H](C)[C@H]1CCC2[C@@]3(C)CC[C@H](O[C@@H]4O[C@H](CO)[C@@H](O)[C@H](O)[C@H]4O[C@@H]4O[C@@H](C)[C@H](O)[C@@H](O)[C@H]4O)C(C)(C)C3CC[C@@]2(C)[C@@]12COC(=O)C2 (stereo partly drawn) | inactive | – | – | -3.49% [at 9.23 µM] | -8.37% [at 9.23 µM]
41 | O=C(/C=C/c1ccc(O)c(O)c1)OC[C@H]1O[C@@H](OC2CCCCC2O)[C@H](O)[C@@H](O)[C@@H]1O (stereo partly drawn) | inactive | inactive | inactive | – | –
42 | C[C@]12CCC[C@](C)(C(=O)O)C1CCC13CC(CO)C(CCC12)C3 (stereo partly drawn) | inactive | inactive | inactive | – | –
43 | CC1=C(CC/C(C)=C/C(=O)O)[C@@]2(C)CCCC(C)(C)C2CC1=O (stereo partly drawn) | inactive | inactive | inactive | – | –
44 | CC1C2=CC(=O)OC2(O)CC2C1CCC1C(C)(C)CCC(O)C21C (stereo not drawn) | inactive | 14.2 µM (active) | 8.98 µM (active) | – | –
45 | CC1(C(=O)O)CCCC2(C)C3CCC4CC3(CCC12)CC4C(=O)O (stereo not drawn) | inactive | inactive | inactive | – | –
46 | C[C@@H]1O[C@@H](O[C@H]2[C@@H]3C=CO[C@@H](O[C@@H]4O[C@H](CO)[C@@H](O)[C@H](O)[C@H]4O)[C@@H]3[C@@]3(CO)O[C@@H]23)[C@H](O)[C@H](O)[C@H]1OC(=O)/C=C/c1ccc(O)cc1 | inactive | inactive | inactive | – | –
47 | CCN(CCN(C)C)C(=O)CNCc1cc(C(N)=O)ccn1 | inactive | inactive | inactive | – | –
48 | CC1=C2C(=O)C=C(CO[C@@H]3O[C@H](CO)[C@@H](O)[C@H](O)[C@H]3O)[C@@H]2[C@H]2OC(=O)[C@H](C)[C@@H]2[C@@H](O)C1 | inactive | inactive | inactive | – | –
49 | COc1ccc(/C=C/C(=O)O[C@@H]2[C@@H](O)[C@@H](O)[C@H](O[C@H]3[C@@H]4C=CO[C@@H](O[C@@H]5O[C@H](CO)[C@@H](O)[C@H](O)[C@H]5O)[C@@H]4[C@@]4(CO)O[C@@H]34)O[C@H]2C)cc1 | inactive | inactive | inactive | – | –
50 | CC1(C)C[C@@H]2[C@H](C1)[C@@]1(C)C[C@]13C(O)OC[C@]3(O)[C@H]2O (stereo partly drawn) | inactive | inactive | inactive | – | –
51 | CC1(C)C=Cc2c(ccc3c2N=C2C(C)(C)[C@@H]4C[C@]56CCCN5C(=O)[C@@]4(C[C@]23O)NC6=O)O1 | inactive | inactive | inactive | – | –
52 | COc1cc(CCCO)ccc1O[C@@H]1O[C@H](CO)[C@@H](O)[C@H](O)[C@H]1O | inactive | inactive | inactive | – | –
